In PubChem BioAssay (NCATS):
Records with an inconclusive call do not appear. Activity calls are given as the source filed them. The call rests on the fitted dose curve; in most records, active means well fitted cell-killing curve with a large enough effect; inconclusive means small, poorly fitted or top-dose-only effect, or effect the other way; inactive means flat fitted curve, though single readings scatter.

How the values were obtained:
Test in all cases: Primary qHTS to identify gynecologic anti-cancer compounds using libraries of approved drugs and bioactive compounds (AID 1345084); further: nearly all actives have a fitted effect of over 55% in size
Settings in all cases: Gynecologic cancer cell panel viability, ATPlite luminescence, 48 h; series mostly up to 57.5 µM
[1] = tested on: OV90
How it was run: (§1)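 Luminescence from the ATPlite ATP-monitoring reagent indicates viable cell number; lower signal means cytotoxicity. Cells received compound 16 h after seeding and were exposed for 48 h across five concentrations.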

[2] = tested on: PA-1
How it was run: as §1

[3] = tested on: SKOV3
How it was run: as §1

[4] = tested on: Tov-21-G
How it was run: as §1

[5] = tested on: Tov112D
How it was run: as §1

Measured: Potency

CC(=O)O[C@@H]1[C@H]2[C@@H](OC(=O)c3ccccc3)[C@@H](C)C[C@]2(O)[C@H](OC(C)=O)[C@@]2(C)[C@@H]3CC(C)(C)C(=O)[C@]3(OC(C)=O)C[C@@]12C
inactive: all assays above

CC1(C(=O)O)CCCC2(C)C1CCC13CC(CCC21)C1(CO)OC31 (stereo not given)
inactive: all assays above

CC(C)(O)/C=C1/C(=O)C(C)(C)C(=O)C(C)(C)C1(O)O[C@@H]1O[C@H](COC(=O)c2cc(O)c(O)c(O)c2)[C@@H](O)[C@H](O)[C@H]1O (stereo not given in full)
inactive: all assays above

CNC(=O)c1ccc2cc([C@@]3(O)CCn4cncc43)ccc2c1
inactive: all assays above

Cc1c(-c2ccnn2C)cc(C(=O)NCc2ccc(S(C)(=O)=O)cn2)c(=O)n1-c1cccc(C(F)(F)F)c1
inactive: all assays above

CC(C)(O)C1CC=C(C(=O)OCC2OC(Oc3c(O)cc(C(=O)O)cc3O)C(O)C(O)C2O)CC1 (stereo not given)
inactive: all assays above

C=C1CCC2C(C)(COC3OC(COC(=O)CC(=O)O)C(O)C(O)C3O)CCCC2(C)C1CCC1=CCOC1=O (stereo not given)
inactive: all assays above

C=CC1(C)CC2=CCC3C(C)(C(=O)O)CCCC3(C)C2CC1OC(C)=O (stereo not given)
inactive: all assays above

CC(C)CC(=O)O[C@@H]1OC=C(CO[C@@H]2O[C@H](CO[C@@H]3O[C@H](CO)[C@@H](O)[C@H](O)[C@H]3O)[C@@H](O)[C@H](O)[C@H]2O)[C@H]2C[C@H](O)[C@@H](CO)[C@@H]12
inactive: all assays above
